PubChem BioAssay AID588519 (ICCB-Longwood Screening Facility, Harvard Medical School, 2011)
About 1,000 (0.67%) of roughly 150,000 compounds were called active. Rule as the data show it: active = % elongation below about 90%; inactive = the rest, inconclusive results apart. The sample as a whole holds a higher share of actives than the screen did.

Target: Genome polyprotein (Poliovirus type 1 (strain Mahoney)) (UniProt P03300)
Assay: poliovirus RdRp elongation inhibitors, primary screen, biochemical, fluorescence polarization, total intensity (AID 588519); as to z-score: compound at 16.7 µg/mL
Conditions: poliovirus polymerase elongation, stronger effect = lower value; for % elongation: compound at 16.7 µg/mL; for z-score: measured here: FP z-score
[1] = measured here: total intensity read-out

Genome polyprotein (Poliovirus type 1 (strain Mahoney)), sequence (P03300 1749-2209 limits assumed): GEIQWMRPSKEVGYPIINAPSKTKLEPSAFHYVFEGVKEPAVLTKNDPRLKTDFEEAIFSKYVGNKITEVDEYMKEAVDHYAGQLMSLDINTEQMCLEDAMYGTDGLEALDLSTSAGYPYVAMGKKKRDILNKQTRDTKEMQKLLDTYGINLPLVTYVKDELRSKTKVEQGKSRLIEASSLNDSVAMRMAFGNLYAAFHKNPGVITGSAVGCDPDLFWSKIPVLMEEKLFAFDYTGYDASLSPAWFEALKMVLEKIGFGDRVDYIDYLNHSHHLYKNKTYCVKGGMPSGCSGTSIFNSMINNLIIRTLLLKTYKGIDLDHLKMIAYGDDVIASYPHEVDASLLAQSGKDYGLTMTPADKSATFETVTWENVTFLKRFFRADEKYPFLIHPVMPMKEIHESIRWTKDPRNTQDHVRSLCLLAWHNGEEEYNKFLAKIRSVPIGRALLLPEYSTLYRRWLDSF

Row | SMILES | % elongation | z-score | % elongation [1] [%]
1 | COc1ccc(-c2noc(CC(=O)N(C)c3ccccc3)n2)cc1 | 106% (inactive) | 0.7 | 100
2 | CN(Cc1ccccc1)C(=O)Cn1cnc(S(=O)(=O)N2CCCC2)c1 | 103% (inactive) | 1 | 101
3 | Cc1ccc(C)c(NC(=O)C(c2ccccc2)N2CCCCC2C(N)=O)c1 (stereo unspecified) | 97% (inactive) | -0.5 | 103
4 | CCn1c(C(C)C)n[nH]c1=S | 103% (inactive) | 0.6 | 102
5 | COC(=O)c1c(NC(=O)CCCOc2ccccc2)sc2c1CCC(C)C2 (stereo unspecified) | 105% (inactive) | 0.2 | 112
6 | COc1cc(/C=N/NS(=O)(=O)c2cc(C)ccc2C)cc(OC)c1O | 104% (inactive) | 0.3 | 124
7 | Cc1cc(N2CCNCC2)nc(C)n1 | 102% (inactive) | 0.1 | 102
8 | O=C(COC(=O)c1cccs1)NCc1cccs1 | 100% (inactive) | -0.1 | 101
9 | CN(C)/C=N/N=C(\Cc1nc2ccccc2[nH]1)c1ccccc1 | 102% (inactive) | 0.2 | 106
10 | COC(=O)COc1ccc(CSc2nc3ccccc3c(=O)n2C)cc1 | 100% (inactive) | -0.3 | 95
11 | O=C(Sc1ccc(Oc2ccc(SC(=O)c3ccco3)cc2)cc1)c1ccco1 | 44% (active) | -11.5 | 51
12 | Cc1c(S(=O)(=O)O)oc2c1C(=O)C(=O)c1c-2ccc2c1CCCC2(C)C | 87% (active) | -1.4 | 88
13 | CCOC(=O)c1sc(NC(=O)/C=C/c2ccc(C(C)C)cc2)c(C(=O)OCC)c1C | 105% (inactive) | 0.3 | 109
14 | O=C1c2ccccc2C(=O)N1CC1OCc2ccccc2CO1 | 103% (inactive) | 0.3 | 110
15 | CCOc1ccc(S(=O)(=O)NCCSc2ccccc2)cc1 | 100% (inactive) | -0.1 | 103
16 | CC(=O)Nc1ccccc1NC(=O)CN(C)S(=O)(=O)c1ccccc1 | 100% (inactive) | 0 | 103
17 | CC(C)OC(=O)C(C)n1cnc2sc(-c3ccccc3)cc2c1=O (stereo unspecified) | 104% (inactive) | 0 | 105
18 | CCCCCCn1nnc2sc(-c3ccccc3)cc2c1=O | 121% (inactive) | 2.3 | 118
19 | COC(=O)c1cc(N2CCNCC2)nc2ccccc12 | 88% (active) | -1.4 | 88
20 | O=S(=O)(c1cc(S(=O)(=O)C(F)(F)F)c(Cl)c(S(=O)(=O)C(F)(F)F)c1)C(F)(F)F | 98% (inactive) | -0.2 | 95
21 | CC(=O)Nc1nc2ccccc2n1Cc1ccc(C)cc1 | 100% (inactive) | -0.7 | 102

Row | SMILES | % elongation | z-score | % elongation [1] [%]
22 | C/C(=N\c1ccccn1)C1=C(O)c2ccccc2C1=O | 98% (inactive) | -1 | 97
23 | COC(=O)Cc1cnc(NC(=O)CSc2nc(C(C)C)cc(=O)[nH]2)s1 | 102% (inactive) | 0.3 | 100
24 | CC(C)NC(=O)CCc1c[nH]c2ccccc12 | 62% (active) | -4.7 | 68
25 | CCN(C(=O)CN1CCCCC1)c1nc2ccc(C)cc2s1 | 102% (inactive) | -0.3 | 103
26 | COC(=O)C(Cc1ccccc1)NC(=O)c1n[nH]c(=O)c2ccccc12 (stereo unspecified) | 101% (inactive) | -0.2 | 100
27 | O=C1S/C(=C/c2cc3c(cc2Cl)OCO3)C(=O)N1c1ccccc1 | 100% (inactive) | -0.4 | 103
28 | CCCc1nc2c3ccccc3ncn2n1 | 105% (inactive) | 0.4 | 113
29 | NS(=O)(=O)c1ccc(CCN(Cc2nc3ccsc3c(=O)[nH]2)Cc2nc3ccsc3c(=O)[nH]2)cc1 | 111% (inactive) | 1.1 | 110
30 | C=C(C)CNC(=S)N=Nc1c(O)n(C)c2ccccc12 | 98% (inactive) | -0.4 | 101
31 | CCOc1ccc(OCC(=O)OC(C)C(=O)Nc2ncc(Cl)cc2Cl)cc1 (stereo unspecified) | 106% (inactive) | 0.3 | 97
32 | O=C1CCC(=O)N1C(c1ccccc1)c1ccccc1 | 104% (inactive) | 0.6 | 103
33 | CCOc1ccc2nc(NC(=O)c3ccccc3OC)sc2c1 | 99% (inactive) | -0.1 | 92
34 | O=C(c1cccc(Cl)c1)N1CCN(CCc2ccncc2)CC1 | 21% (active) | -6.3 | 37
35 | COc1ccc(C(C#N)OC(C)=O)c(OCc2ccccc2)c1OC (stereo unspecified) | 105% (inactive) | 0.2 | 102
36 | COc1cc(NC(=O)CN2CCN(S(=O)(=O)c3ccc(Br)cc3)CC2)cc(OC)c1 | 114% (inactive) | 1.5 | 102
37 | Cc1ccc(Cn2nc(C)c(/C=C/C(=O)OCc3nc4ccccc4c(=O)n3CC#N)c2C)cc1 | 108% (inactive) | 0.9 | 119
38 | S=C(c1ccc(-c2ccc(Cl)cc2)o1)N1CCN(c2ccccc2)CC1 | 63% (active) | -4.2 | 70
39 | CCn1c2ccccc2c2cc(P(=S)(OC)OC)ccc21 | 81% (active) | -2.3 | 86
40 | CCOc1ccc(NC(=O)c2c(NC(=O)Cc3ccccc3)sc3c2CCCCC3)cc1 | 75% (active) | -5 | 78
41 | O=C(Nc1cccnc1)C(=O)c1c(O)[nH]c2ccccc12 | 101% (inactive) | -0.1 | 105
42 | O=C(Nc1ccc(S(=O)(=O)C(F)F)cc1)c1cccnc1N1CCCC1 | 102% (inactive) | -0.3 | 104
